According to the supplement of paper PMC10338343:
± gives the standard deviation.

System: MILI (PIWIL2) piRISC loaded with L1MC piRNA (26 nt)
Assay: pre-steady-state target cleavage rate (min^-1); guide: L1MC piRNA 5'p-UAACUAAAUACUAUGCAAGCUGUAGG; MIWI and MILI are mouse PIWI proteins and EfPiwi is from a freshwater sponge; tags in brackets are library labels; higher = faster piRNA-guided slicing of the target
Method in brief: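 With or without 500 nM GTSF1 partner protein, 1 nM active affinity-purified piRISC carrying one synthetic guide was mixed with 0.1 nM transcribed, DNA-blocked target RNA library in HEPES–potassium acetate buffer at 33 °C for 0–8 or 0–960 min. Uncleaved targets were sequenced and normalised to depth and to weakly complementary targets, three trials were pooled, and k3 was capped at 0.0001 min^-1. The pre-steady-state cleavage rate came from a burst-and-steady-state fit.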

[1] = auxiliary factor: 500 nM mouse GTSF1
[2] = auxiliary factor: none (no GTSF1)

UCCUGGAAGUCCUUGCAUAGUAUUUAGUUA
pre-steady-state target cleavage rate [1]: 0.159 ± 0.018
pre-steady-state target cleavage rate [2]: 0.00649 ± 0.0018

UCCUGGAUGUCCUUGCAUACUAUUUAGUUA
pre-steady-state target cleavage rate [1]: 0.0324 ± 0.01
pre-steady-state target cleavage rate [2]: 0.00339 ± 0.0025

UCCUGGAUGUCCUUGAUAGUAUUUAGUUA
pre-steady-state target cleavage rate [1]: 0.00551 ± 0.0039
pre-steady-state target cleavage rate [2]: 0.00337 ± 0.0019

UCCUGCUAGAGCUUGCAUAGUAUUUACUUA
pre-steady-state target cleavage rate [1]: 0.175 ± 0.042
pre-steady-state target cleavage rate [2]: 0.00284 ± 0.0026

UCCUGGAUGACCUUGCAUAGUAUAUAGUUA
pre-steady-state target cleavage rate [1]: 0.167 ± 0.034
pre-steady-state target cleavage rate [2]: 0.00397 ± 0.0031

UCCUGGAUGUCGAACCAUAGUAUAUAGUAA
pre-steady-state target cleavage rate [1]: < 0.0001
pre-steady-state target cleavage rate [2]: < 0.0001

UCCUGGAUGUGCUAGCAUAGUUUUUAGUUA
pre-steady-state target cleavage rate [1]: 0.0108 ± 0.0046
pre-steady-state target cleavage rate [2]: 0.00466 ± 0.0027

UCCUGGAUGUCGAAGCAUAGUAUAUAGUUA
pre-steady-state target cleavage rate [1]: 0.0508 ± 0.015
pre-steady-state target cleavage rate [2]: 0.00342 ± 0.0022

UCCUGGAUGUGCUUGCUUUGUAUUUAGUUA
pre-steady-state target cleavage rate [1]: 0.0124 ± 0.0051
pre-steady-state target cleavage rate [2]: 0.00696 ± 0.0024

UCCUGGAACAGCAUGCAAAGUAUUUAGUUA
pre-steady-state target cleavage rate [1]: 0.129 ± 0.014
pre-steady-state target cleavage rate [2]: 0.00836 ± 0.0026

UCCUGGUAGAGCUUGCAUAGUAUUUAGUAA
pre-steady-state target cleavage rate [1]: 0.206 ± 0.013
pre-steady-state target cleavage rate [2]: 0.0096 ± 0.0028

UCCUGGUACAGCAUCCAUAGUAUUUAGUUA
pre-steady-state target cleavage rate [1]: 0.262 ± 0.077
pre-steady-state target cleavage rate [2]: 0.00374 ± 0.0027

UCCUGGAUGUCGAUGCAUAGUAUUUAGUUC [g2:g17:cont:t1C]
pre-steady-state target cleavage rate [1]: 0.0657 ± 0.0091
pre-steady-state target cleavage rate [2]: 0.00831 ± 0.0023

UCCUGGAUGUCGAUGCAUAGUAAUUUAGUUA
pre-steady-state target cleavage rate [1]: 0.0247 ± 0.008
pre-steady-state target cleavage rate [2]: 0.00496 ± 0.0023

UCCUGGAUGUGCUAGCAAAGUAUUUAGUUA
pre-steady-state target cleavage rate [1]: 0.0105 ± 0.0034
pre-steady-state target cleavage rate [2]: 0.00469 ± 0.0015

UCCUGGAUGUGCUACCAUAGUAUUUAGUUA
pre-steady-state target cleavage rate [1]: 0.0577 ± 0.0094
pre-steady-state target cleavage rate [2]: 0.0039 ± 0.0022

UCCUGGAUGUCGUUGCAUAGUAUUUAGUAUA
pre-steady-state target cleavage rate [1]: 0.127 ± 0.03
pre-steady-state target cleavage rate [2]: 0.00811 ± 0.0035

UCCUGGAUCACCUUGCAUUGUAUUUAGUUA
pre-steady-state target cleavage rate [1]: 0.094 ± 0.015
pre-steady-state target cleavage rate [2]: 0.00486 ± 0.0032

UCCUGGAACAGCUUGCAAAGUAUUAAGUUA
pre-steady-state target cleavage rate [1]: 0.0867 ± 0.015
pre-steady-state target cleavage rate [2]: 0.00516 ± 0.0022

UCCUGGAUGUCGAUGCAUAGUAUAUAGUUA
pre-steady-state target cleavage rate [1]: 0.143 ± 0.028
pre-steady-state target cleavage rate [2]: 0.00598 ± 0.0024

UCCUGGAUGUCCUUGAAUAGUAUUUAGUUA
pre-steady-state target cleavage rate [1]: 0.122 ± 0.023
pre-steady-state target cleavage rate [2]: 0.011 ± 0.0029

UCCUGGAACAGCUUGCUAUGUAUUUAGUUA
pre-steady-state target cleavage rate [1]: 0.0569 ± 0.017
pre-steady-state target cleavage rate [2]: 0.00412 ± 0.0022

UCCUGCAACACCUUGCAUAGUAUUUAGUUA
pre-steady-state target cleavage rate [1]: 0.192 ± 0.026
pre-steady-state target cleavage rate [2]: 0.00568 ± 0.0027

UCCUGGAUGUGGAAGCAUAGUAUUUAGUAA
pre-steady-state target cleavage rate [1]: 0.0306 ± 0.0062
pre-steady-state target cleavage rate [2]: 0.00424 ± 0.0024

UCCUGGAUCAGCUUGAUAGUAUUUAGUUA
pre-steady-state target cleavage rate [1]: 0.0575 ± 0.0091
pre-steady-state target cleavage rate [2]: 0.00451 ± 0.002

UCCUGGAUGUGCUAGCAUAGUAUUUAGUAA
pre-steady-state target cleavage rate [1]: 0.12 ± 0.017
pre-steady-state target cleavage rate [2]: 0.00339 ± 0.0027

UCCUGGAUCAGCUUGCUAAGUAUUUAGUUA
pre-steady-state target cleavage rate [1]: 0.0871 ± 0.012
pre-steady-state target cleavage rate [2]: 0.0065 ± 0.0021

UCCUGGAUGAGCUUGGAUAGUAUAUAGUUA
pre-steady-state target cleavage rate [1]: 0.122 ± 0.017
pre-steady-state target cleavage rate [2]: 0.00462 ± 0.0024

UCCUGGUACAGCUUGCAAAGUAUUUAGUUA
pre-steady-state target cleavage rate [1]: 0.11 ± 0.013
pre-steady-state target cleavage rate [2]: 0.00987 ± 0.0024

UCCUGGAUGAGCUUGCAUAGUUAUUAGUUA
pre-steady-state target cleavage rate [1]: 0.00731 ± 0.0048
pre-steady-state target cleavage rate [2]: 0.00364 ± 0.0023

UCCUGGAUGUGCAUGCAUAGUAUUUAGUAA
pre-steady-state target cleavage rate [1]: 0.121 ± 0.017
pre-steady-state target cleavage rate [2]: 0.00467 ± 0.0026

UCCUGGAUGUCGUUGCAUAGUAAUUUGUUA
pre-steady-state target cleavage rate [1]: 0.00776 ± 0.005
pre-steady-state target cleavage rate [2]: 0.00315 ± 0.0027

UCCUGGAUGAGGUUGCAUAGUAAUUAGUUA
pre-steady-state target cleavage rate [1]: 0.117 ± 0.032
pre-steady-state target cleavage rate [2]: 0.00411 ± 0.0022

UCCUGGAUGUCGAUGCAUAGUAUUUACGUUA
pre-steady-state target cleavage rate [1]: 0.158 ± 0.033
pre-steady-state target cleavage rate [2]: 0.00337 ± 0.0029

UCCUGGAUGUGCUUGCAAAGUUUUUAGUUA
pre-steady-state target cleavage rate [1]: 0.00595 ± 0.0038
pre-steady-state target cleavage rate [2]: 0.0065 ± 0.0023

UCCUGGAUCAGCUUGCAAAGUAUAUAGUUA
pre-steady-state target cleavage rate [1]: 0.104 ± 0.012
pre-steady-state target cleavage rate [2]: 0.00771 ± 0.0027

UCCUGGUACAGCUUGCAUAGUAUUUAAGUUA
pre-steady-state target cleavage rate [1]: 0.22 ± 0.041
pre-steady-state target cleavage rate [2]: 0.0123 ± 0.0043

UCCUGGAUGUCCUUGCAUAGUUAUUUAGUUA
pre-steady-state target cleavage rate [1]: 0.0103 ± 0.0056
pre-steady-state target cleavage rate [2]: 0.00393 ± 0.0027

UCCUGGAUGUCGUUGCAUAUUAUUUAGUUA
pre-steady-state target cleavage rate [1]: 0.0246 ± 0.0061
pre-steady-state target cleavage rate [2]: 0.00364 ± 0.0023

UCCUGGAUGUCGUUUCAUAGUAUUUAGUUA
pre-steady-state target cleavage rate [1]: 0.0434 ± 0.0083
pre-steady-state target cleavage rate [2]: 0.00464 ± 0.0023

UCCUGGAUGUGCUUGCAAAGUAUUAAGUUA
pre-steady-state target cleavage rate [1]: 0.0349 ± 0.0076
pre-steady-state target cleavage rate [2]: 0.0052 ± 0.0026

UCCUGCUACUGCUUGCAUAGUAUUUUGUUA
pre-steady-state target cleavage rate [1]: 0.138 ± 0.024
pre-steady-state target cleavage rate [2]: 0.00318 ± 0.0029

UCCUGGAUGUGCUUGCUUAGUAAUUAGUUA
pre-steady-state target cleavage rate [1]: 0.0601 ± 0.0087
pre-steady-state target cleavage rate [2]: 0.00576 ± 0.0023

UCCUGGUACACCUUGCAUAGUAUUUAGUUA
pre-steady-state target cleavage rate [1]: 0.147 ± 0.026
pre-steady-state target cleavage rate [2]: 0.00607 ± 0.0034

UCCUGCUACAGCUUGCAAAGAAUUUAGUUA
pre-steady-state target cleavage rate [1]: 0.0168 ± 0.0052
pre-steady-state target cleavage rate [2]: 0.00324 ± 0.0017

UCCUGGAUGUCCUUGGAUAGUAAUUAGUUA
pre-steady-state target cleavage rate [1]: 0.411 ± 0.1
pre-steady-state target cleavage rate [2]: 0.00325 ± 0.0027

UCCUGGAUGAGCUUGCAAUGUAUUUAGUAA
pre-steady-state target cleavage rate [1]: 0.0194 ± 0.0045
pre-steady-state target cleavage rate [2]: 0.00717 ± 0.0024

UCCUGGAUGUCGUAGCAUAGUAUUAAGUUA
pre-steady-state target cleavage rate [1]: 0.0506 ± 0.013
pre-steady-state target cleavage rate [2]: 0.00246 ± 0.0024

UCCUGGAUGUCCUUGCAAUGUAUUUAGUUA
pre-steady-state target cleavage rate [1]: 0.0105 ± 0.0042
pre-steady-state target cleavage rate [2]: 0.00626 ± 0.0014

UCCUGGAUGAGCUUGGAUAGUUUUUAGUUA
pre-steady-state target cleavage rate [1]: 0.0261 ± 0.0072
pre-steady-state target cleavage rate [2]: 0.00424 ± 0.0026

UCCUGGAUCAGCUUGCAUAGUGAUUUAGUUA
pre-steady-state target cleavage rate [1]: 0.0194 ± 0.0067
pre-steady-state target cleavage rate [2]: 0.00404 ± 0.0022

UCCUCCUACAGCUUGCAUAGUAUUUAGUCA
pre-steady-state target cleavage rate [1]: 0.303 ± 0.025
pre-steady-state target cleavage rate [2]: 0.00856 ± 0.0028

UCCUGGAUCAGCUUGCUUAGUAUUUACUUA
pre-steady-state target cleavage rate [1]: 0.203 ± 0.025
pre-steady-state target cleavage rate [2]: 0.00642 ± 0.0022

UCCUGGAACAGGUUGGAUAGUAUUUAGUUA
pre-steady-state target cleavage rate [1]: 0.164 ± 0.02
pre-steady-state target cleavage rate [2]: 0.00851 ± 0.0024

UCCUGGAUGUGCUAGCAUACUAUUUAGUUA
pre-steady-state target cleavage rate [1]: 0.0195 ± 0.0053
pre-steady-state target cleavage rate [2]: 0.00539 ± 0.002

UCCUCCUACAGCUUGCAUAGUUAUUUAGUUA
pre-steady-state target cleavage rate [1]: 0.0152 ± 0.0067
pre-steady-state target cleavage rate [2]: 0.00383 ± 0.0024

UCCUGGAUGUGCUUGCAUAGUAAUUUAGUUA
pre-steady-state target cleavage rate [1]: 0.0286 ± 0.01
pre-steady-state target cleavage rate [2]: 0.0056 ± 0.0026

UCCUGGUACAGGUUGCAUAGUUUUUAGUUA
pre-steady-state target cleavage rate [1]: 0.039 ± 0.011
pre-steady-state target cleavage rate [2]: 0.00732 ± 0.0043

UCCUGGAUCAGGUUGCAUAGUAUUUUGUUA
pre-steady-state target cleavage rate [1]: 0.101 ± 0.015
pre-steady-state target cleavage rate [2]: 0.00364 ± 0.0028

UCCUGGUACUGCUUGCAUUGUAUUUAGUUA
pre-steady-state target cleavage rate [1]: 0.0791 ± 0.015
pre-steady-state target cleavage rate [2]: 0.00624 ± 0.0037

UCCUCGUACAGCUUGCAUAGUAAUUAGUUA
pre-steady-state target cleavage rate [1]: 0.283 ± 0.017
pre-steady-state target cleavage rate [2]: 0.00698 ± 0.0019

UCCUGGAUGUCGAACCCAUAGUAUUUAGUUA
pre-steady-state target cleavage rate [1]: 0.0032 ± 0.0019
pre-steady-state target cleavage rate [2]: 0.00424 ± 0.0023

UCCUGGAUGUCCUUUCAUAGUAUUUAGUUA
pre-steady-state target cleavage rate [1]: 0.0723 ± 0.011
pre-steady-state target cleavage rate [2]: 0.00458 ± 0.0022

UCCUGGAUGUGCGUGCAUAGUAUUUAGUUA
pre-steady-state target cleavage rate [1]: 0.107 ± 0.012
pre-steady-state target cleavage rate [2]: 0.0107 ± 0.0032

UCCUGGAACAGCUUGCAUAGAUAUUUAGUUA
pre-steady-state target cleavage rate [1]: 0.0184 ± 0.0071
pre-steady-state target cleavage rate [2]: 0.00387 ± 0.0025
